Shown are actives, neighbours in structure and some others; about 0.95% of the full set was active somewhere.
RE007 growth inh: qHTS Assay for Inhibitors of the HIV-1 protein Vpr. 360,000 compounds, 0.21% hits. AID 651644, 2012. Potency, µM (highest dose often 92.2 µM), hits mostly inhibitors. S. pombe RE007 Vpr strain, BacTiter-Glo ATP luminescence, 24 h; active means well fitted falling curve with a large enough effect; inconclusive means small, poorly fitted or top-dose-only effect; inactive means no such curve, though single readings can be large or run the other way; further: nearly all actives have a fitted effect of over 50% in size
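Fission yeast RE007 carrying one integrated HIV-1 vpr copy, seeded at OD 0.01 in PMG+AL medium with 23 nL pinned compound. Grown 24 h at 30 degrees; viability read by BacTiter-Glo luminescence after 5 min.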
LmPK inhibitor: qHTS Assay for Inhibitors of Leishmania Mexicana Pyruvate Kinase (LmPK). Q27686. purified LmPK, Kinase-Glo ATP luminescence, 1 h. Potency, µM (series often up to 57.5 µM), actives largely listed as inhibitors. 290,000 compounds, 0.37% hits. AID 1721, 2009
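qHTS format; LmPK 0.1 nM; substrates PEP 0.5 mM and ADP 0.1 mM. One-hour room-temperature incubation, then coupled luciferase luminescence; 0.5 nM enzyme wells mark activation.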
Giardia FBPA inh-1: qHTS Assay for Inhibitors of Fructose-1,6-bisphosphate Aldolase from Giardia Lamblia; A8B2U2; Potency, µM (top dose mostly 59.6 µM), usual class: inhibitors; 290,000 compounds, 0.71% hits; purified Giardia FBPA; further: nearly all actives have a fitted effect of over 55% in size
Target sequence (A8B2U2 whole entry, looked up): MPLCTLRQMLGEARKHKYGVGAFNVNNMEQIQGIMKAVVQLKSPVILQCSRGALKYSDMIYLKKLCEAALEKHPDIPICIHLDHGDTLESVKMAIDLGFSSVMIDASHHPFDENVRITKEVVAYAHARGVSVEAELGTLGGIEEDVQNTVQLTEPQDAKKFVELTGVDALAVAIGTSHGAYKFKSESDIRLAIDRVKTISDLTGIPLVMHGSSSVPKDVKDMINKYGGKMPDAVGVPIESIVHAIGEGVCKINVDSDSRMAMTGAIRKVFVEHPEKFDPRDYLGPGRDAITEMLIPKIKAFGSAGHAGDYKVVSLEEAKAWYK
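Giardia FBPA (40 nM reagent) was preincubated 10 min at RT with compound (up to 57.5 uM final), then substrate plus GAPDH/TPI/NAD/arsenate coupling system with diaphorase/resazurin was added; resorufin fluorescence (525/598 nm) was read after 20 min.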
Tb PYK inh: qHTS of Trypanosoma Brucei Inhibitors | TbPYK enzyme, Kinase-Glo Plus ATP luminescence, 45 min | 410,000 compounds, 0.12% hits | pyruvate kinase (Trypanosoma brucei), Q57TT1 | Potency, µM (doses to about 76.8 µM), actives largely listed as inhibitors; further: nearly all actives have a fitted effect of over 50% in size
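Quantitative HTS: titrated library compounds versus trypanosomal pyruvate kinase in TEA buffer (pH 7.2) containing KCl, MgCl2, BSA and Tween-20. Reactions were initiated with ADP, 130 uM final. Kinase-Glo Plus luminescence was read after 45 min at RT.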
Giardia growth: qHTS Assay for Inhibitors of Fructose-1,6-bisphosphate Aldolase from Giardia Lamblia: Giardia lamblia growth inhibition | shares compounds with Giardia FBPA inh-1 | Giardia lamblia trophozoite growth inhibition | Potency, µM (series often up to 57.5 µM), actives largely listed as inhibitors | 1,500 compounds, 5% hits | AID 2785, 2010;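 further: trophozoites exposed to compound for 48 h at 37 °C; nearly all actives have a fitted effect of over 70% in size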
Mammal cell tox: qHTS Assay for Inhibitors of Fructose-1,6-bisphosphate Aldolase from Giardia Lamblia: Mammalian cellular toxicity. shares compounds with Giardia FBPA inh-1. mammalian cell viability counter-screen, qHTS. Potency, µM (series often up to 57.5 µM), most hits filed as inhibitors. 1,500 compounds, 4% hits. AID 2786, 2010;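 further: Chinese hamster ovary cells used as mammalian cytotoxicity surrogate; viability measured as cellular ATP by luminescence; compound exposure lasted 48 h before reading; nearly all actives have a fitted effect of over 60% in size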
Giardia FBPA inh-2: qHTS Assay for Inhibitors of Fructose-1,6-bisphosphate Aldolase from Giardia Lamblia: Primary screen confirmation. shares compounds with Giardia FBPA inh-1. purified Giardia aldolase enzyme activity, qHTS. AID 2787, 2010. Potency, µM (top dose mostly 57.5 µM), actives largely listed as inhibitors. 1,500 compounds, 5% hits; further: nearly all actives have a fitted effect of over 45% in size
Rabbit FBPA inh: qHTS Assay for Inhibitors of Fructose-1,6-bisphosphate Aldolase from Giardia Lamblia: Rabbit FBPA Selectivity; shares compounds with Giardia FBPA inh-1; Rabbit muscle FBPA enzyme inhibition, selectivity counter-screen; Potency, µM (doses to about 57.5 µM), hits mostly inhibitors; 1,500 compounds, 4% hits; AID 2794, 2010; further: nearly all actives have a fitted effect of over 60% in size
Target sequence (P00883 whole entry, looked up): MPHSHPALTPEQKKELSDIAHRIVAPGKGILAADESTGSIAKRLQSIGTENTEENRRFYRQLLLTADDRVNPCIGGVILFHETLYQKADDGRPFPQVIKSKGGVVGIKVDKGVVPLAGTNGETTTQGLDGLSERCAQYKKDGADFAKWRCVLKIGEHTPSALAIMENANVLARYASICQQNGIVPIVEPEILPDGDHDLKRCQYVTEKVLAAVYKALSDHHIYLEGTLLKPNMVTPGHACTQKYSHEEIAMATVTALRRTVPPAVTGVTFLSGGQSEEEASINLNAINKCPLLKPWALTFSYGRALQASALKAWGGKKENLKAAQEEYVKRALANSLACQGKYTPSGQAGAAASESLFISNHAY
GAPDH coupling: qHTS Assay for Inhibitors of Fructose-1,6-bisphosphate Aldolase from Giardia Lamblia: Coupling assay counterscreen confirmation. 1,500 compounds, 6% hits. GAPDH coupling enzyme counterscreen, biochemical, qHTS. AID 2795, 2010. shares compounds with Giardia FBPA inh-1. Potency, µM (titrated, usually from 57.5 µM), actives largely listed as inhibitors; further: nearly all actives have a fitted effect of over 55% in size
Numbers stand for hits; i = inactive; ? = inconclusive; nt = no result shown; [ ] = another dose, or the depositor's remark. Unless noted, the call rests on the fitted dose curve; in most records, active means well fitted curve in the direction sought with a large enough effect; inconclusive means small, poorly fitted or top-dose-only effect, or another doubt; inactive means no such curve, though single readings can be large; an effect the other way counts as inactive or inconclusive.

SMILES	RE007 growth inh	LmPK inhibitor	Giardia FBPA inh-1	Tb PYK inh	Giardia growth	Mammal cell tox	Giardia FBPA inh-2	Rabbit FBPA inh	GAPDH coupling
Nn1c(SCC(=O)Nc2ccc3c(c2)OCCO3)nncc1=O	i	i	25µM	i	i	i	i	i	i
COc1ccc2c(c1)c(CC(=O)NCc1ccc3c(c1)OCO3)c(C)n2C(=O)c1ccc(Cl)cc1	nt	nt	i	nt	nt	nt	nt	nt	nt
Nc1ccccc1SC1CC(=O)N(c2ccc3c(c2)OCO3)C1=O (stereo not given)	i	i	i	i	nt	nt	nt	nt	nt
COC(=O)C/C=N/N=C1/NC(=O)/C(=C/C(=O)O)S1	i	i	17.7µM	i	i[10.4 µM]	i	i	i	i
Cc1ccc(/C=C2\SC(=S)N(CC3CCCO3)C2=O)o1 (stereo not given)	i	i	18µM	?	i	i	i	i	i
CCOC(=O)[C@@](C)(N)Cc1ccc(O)c(O)c1	nt	nt	nt	i	nt	nt	nt	nt	nt
O=C(N/N=C/c1cc2c(cc1Br)OCO2)c1ccccn1	i	?	i	i	nt	nt	nt	nt	nt
CCN1CCN(CC(=O)N/N=C/c2cc(Br)cs2)CC1	i	i	17.8µM	i	i	i	i	i	i
Nc1nc(=S)c2ncn([C@H]3O[C@@H](CO)[C@@H](O)[C@@H]3O)c2[nH]1	nt	nt	5.6µM	nt	i	5µM	i	i	i
Cc1cc(C)c(-n2[nH]nnc2=S)c(C)c1	i	i	14µM	?	i[10.4 µM]	i	i	i	i
COc1ccccc1OCC1CNC(=O)O1 (stereo not given)	nt	nt	nt	i	nt	nt	nt	nt	nt
Cc1n[nH]c(=S)n1-c1ccccc1	i	i	?	?	nt	nt	nt	nt	nt
N#CCCn1cnc2c(=S)nc[nH]c21	i	i	14.1µM	i	i	i	i	i	i
C=CCNCCCOc1ccc(Cl)cc1C(C)(C)C	i	i	18µM	i	i	i	i	i	i
CCN(CC)c1ccc(S(=O)(=O)N2CCOCC2)cc1NC(=O)CNCc1ccccc1	i	i	?	i	nt	nt	nt	nt	nt
C=CCSc1n[nH]c(-c2cccs2)n1	i	i	13µM	i	i	i	i	i	i
Cc1ccc(S(=O)(=O)Nc2cc(C)cn(Cc3ccc(F)cc3)c2=O)cc1	i	i	15.8µM	i	i[10.4 µM]	i	?	?	25.1µM
O=C1c2oc3ccccc3c(=O)c2C(c2ccc(Br)cc2)N1c1ccccn1 (stereo not given)	nt	nt	nt	i	nt	nt	nt	nt	nt
CCOC(=O)c1cc(OC(=O)c2ccc(Cl)cc2)n(-c2ccccc2)n1	nt	nt	nt	i	nt	nt	nt	nt	nt
COc1ccc(C(=O)N/N=C/c2ccccn2)cc1OC	i	i	16µM	i	i	i	i	i	i
CCNC(=S)NS(=O)(=O)c1ccc(C)cc1	i	i	3.5µM	i	i	i	i	i	i
NS(=O)(=O)c1ccc(N/N=C/c2ccc(O)cc2O)c([N+](=O)[O-])c1	i	i	i	i	nt	nt	nt	nt	nt
COCc1cc(=O)[nH]c(-c2csc(C)n2)n1	i	i	4.5µM	i	i	i	i	i	i
COc1cccc(CN2CCN(Cc3cccc(Oc4ccccc4)c3)CC2)c1OC	i	i	16µM	i	i	?	i	i	i
O=C1NC(C(=O)O)=CC(c2ccc([N+](=O)[O-])cc2)N1 (stereo not given)	i	i	17.7µM	i	i	i	i	i	i
SMILES	RE007 growth inh	LmPK inhibitor	Giardia FBPA inh-1	Tb PYK inh	Giardia growth	Mammal cell tox	Giardia FBPA inh-2	Rabbit FBPA inh	GAPDH coupling
COc1ccc(-c2nc3cnc(OC)nc3n(-c3ccccc3)c2=O)cc1	nt	nt	i	nt	nt	nt	nt	nt	nt
CC(C)(C)c1ccc(OCCCn2ccnc2)cc1	i	i	28µM	i	i	i	i	i	i
NC1CCCC[C@H]1N (stereo not given in full)	nt	nt	i	nt	nt	nt	nt	nt	nt
COc1ccc(NC(C)=O)cc1NC(C)c1nc2sc(C)c(C)c2c(=O)[nH]1 (stereo not given)	i	i	8.9µM	i	i[10.4 µM]	i	?	?	?
COc1ccccc1C1C=C(c2ccc(Cl)cc2)Nc2nc(-c3ccc(Cl)cc3)nn21 (stereo not given)	nt	nt	nt	i	nt	nt	nt	nt	nt
Oc1ccc(/C=N/N=C(c2ccccc2)c2ccccc2)c(O)c1O	?	i	5.6µM	?	i[10.4 µM]	i	10µM	?	?
S=C(Nc1ccc2nsnc2c1)N1CCCC1	i	?	6.29µM	i	i	i	?	?	?
Cc1ccc(C(=O)Nc2cccc(C(=O)OCc3cc(=O)n4c5c(sc4n3)CCCC5)c2)cc1	nt	nt	nt	i	nt	nt	nt	nt	nt
CC(/C=N/n1c(-c2cc(C)[nH]n2)n[nH]c1=S)=C\c1ccco1	i	i	2.51µM	?	i	i	?	i	i
CCc1cccc(NC(=O)CSc2ncc3c(n2)-c2ccccc2N(CC)S3(=O)=O)c1	nt	nt	nt	i	nt	nt	nt	nt	nt
CC(C)(C)c1ccc(/C=N/Nc2nncn2N)cc1	i	i	16µM	i	i[10.4 µM]	i	14µM	?	?
O=C(CSc1ncnc2nc[nH]c12)c1ccc(Cl)cc1	i	i	14.1µM	i	i[10.4 µM]	i	i	i	i
O=C(CO)NCCCOc1cccc(CN2CCCCC2)c1	nt	nt	nt	i	nt	nt	nt	nt	nt
Cc1ccccc1OCC(O)CN1CCN(CC(O)COc2ccccc2C)C(C)C1 (stereo not given)	i	i	14µM	i	i	i	i	i	i
O=C(O)C1(C(=O)O)CCCC1	i	nt	nt	i	nt	nt	nt	nt	nt
CCCCOCCOc1nc(-c2ccc(C(=O)O)c(F)c2)sc1C	nt	nt	nt	i	nt	nt	nt	nt	nt
Cc1ccc(C(=O)Nc2ccc(-c3csc(C)n3)cc2)cc1	i	i	i	i	nt	nt	nt	nt	nt
COc1cc(CN2CCN(C(=O)c3ccccc3F)CC2)cc(OC)c1OC	i	i	28µM	i	i[10.4 µM]	i	i	i	i
